Consider eight compounds from PubChem BioAssay AID588441 (Southern Research Specialized Biocontainment Screening …, 2011).

Results filed as inconclusive are left out. Unmarked numbers belong to inactive results. The rule behind the calls is not given here.

A short description of the experiment: HepG2 cell cytotoxicity, cytotoxicity control, set 5 (AID 588441). To be noted: series mostly up to 50 µM; viability: at the top concentration.
As usually defined, the viability is a read-out of living cells in per cent, often relative to untreated cells. Consider `CCC(C)NC(=O)CSc1nc2ccccc2c(=O)[nH]1` (stereo not drawn), for which the “viability” value was 100%.

For the compound `O=C(NCCc1ccc(Cl)cc1)c1ccc(CNc2c(N3CCOCC3)c(=O)c2=O)cc1`, the “viability” value is 99.1%.

Turning to `CC(C)OC(=O)CSc1ncnc2c1cnn2-c1ccccc1`, the “viability” value is 98.7%.

With `COc1ccc(N2CCN(C(=O)c3ccc(CNc4c(N5CCOCC5)c(=O)c4=O)cc3)CC2)cc1`, the “viability” value was 109%.

In the case of `CC1CC(C)CN(C(=O)C2CCC(CNc3c(N4CCCCC4)c(=O)c3=O)CC2)C1` (stereo not drawn), the “viability” value was 109% [at 15 µM].

For the compound `CCOC(=O)CSc1ncnc2c1cnn2-c1ccccc1`, the “viability” value is 95.6%.

Turning to `CCOC(=O)CSc1ncnc2c1cnn2-c1ccc(C)cc1C`, the “viability” value was 97.2%.

For `COC(=O)CSc1ncnc2c1cnn2-c1ccc(C)cc1C`, the “viability” value was 99%.
